Where “and” joins values, the source holds several entries; their conditions need not be identical. Equal values may be shown once. Records with an inconclusive call do not appear. A structure can be active in one record and inactive in another. Calls of active or inactive are those of the source. Unless noted, calls come from the whole dose curve; as a rule, active = well fitted curve in the direction sought with a large enough effect; inconclusive = small, poorly fitted or top-dose-only effect, or another doubt; inactive = no such curve, though single readings can be large; an effect the other way counts as inactive or inconclusive.
Columns and labels:
[1] = NS1 protein of Zika virus - qHTS assay to identify small molecule inhibitors in human HEK 293 cells (AID 1347053); note: nearly all actives have a fitted effect of over 55% in size; note: potency is the fitted concentration of half-maximal effect
In short: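 TR-FRET signal from two anti-ZIKV NS1 antibodies quantified NS1 in HEK 293 cells 24 h after MR766 infection at MOI = 0.5; compounds were added 1 h before virus. Uninfected cells and infected cells defined the NS1 normalization range.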

[2] = qHTS of pediatric cancer cell lines to identify multiple opportunities for drug repurposing: Primary screen for TC32 cells (AID 1347089); note: nearly all actives have a fitted effect of over 60% in size; note: potency is the fitted concentration of half-maximal effect; for activity change, negative = cytotoxic: % is set by controls: 0 for no effect and ±100 for the full control effect
In short: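 A viability screen of TC32 cells was run over 48 h, with primary MIPE doses spanning 0.78 nM–46 µM and NPC doses 0.59 nM–46 µM. ATP luminescence (CellTiter-Glo) served as the read-out.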

[3] = qHTS of pediatric cancer cell lines to identify multiple opportunities for drug repurposing: Primary screen for DAOY cells (AID 1347090); note: nearly all actives have a fitted effect of over 55% in size; note: potency is the fitted concentration of half-maximal effect;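 for activity change, negative = cytotoxic: series mostly up to about 46 µM; plate controls were DMSO for no effect and bortezomib for full effect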
In short: (§1)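 Eight- or eleven-point concentration series, 48 h treatment at 37 degrees C in growth media; readout CellTiter-Glo luminescence. Potency and efficacy were taken from the concentration-response curves.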

[4] = qHTS of pediatric cancer cell lines to identify multiple opportunities for drug repurposing: Primary screen for SJ-GBM2 cells (AID 1347091); note: potency is the fitted concentration of half-maximal effect;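 for activity change, negative = cytotoxic: plate controls were DMSO neutral control for no effect and bortezomib for full effect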
In short: as §1

[5] = molecular target: T1, Tyrosine-protein phosphatase non-receptor type substrate 1 (Homo sapiens) + Leukocyte surface antigen CD47 (Homo sapiens) (UniProt P78324+Q08722); experiment: CD47-SIRPalpha protein protein interaction - LANCE assay qHTS validation (AID 1347057; active = well fitted curve in the direction sought with a large enough effect in the signal ratio, with a control signal flat, not every such curve was filed as active; the % refers to the signal ratio; note: series mostly up to about 38 µM; 0% is about no effect)
In short: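 Inhibition of soluble CD47/SIRPalpha ectodomain association by titrated compounds, measured as 665/615 nm time-resolved FRET ratio after sequential 30 min room-temperature incubations.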

[6] = molecular target: T1, Tyrosine-protein phosphatase non-receptor type substrate 1 (Homo sapiens) + Leukocyte surface antigen CD47 (Homo sapiens); experiment: CD47-SIRPalpha protein protein interaction - Alpha assay qHTS validation (AID 1347059);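 note: bead proximity luminescence from CD47 binding SIRPalpha after compound preincubation with SIRPalpha; % is set by controls: 0 for no effect and ±100 for the full control effect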
In short: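 In PBS (pH 7.4) with 0.05% IGEPAL CA-630, compound is preincubated with biotin-Avi-SIRPalpha ectodomain before His-CD47 ectodomain and affinity beads are added. Light-protected room-temperature incubations; AlphaScreen readout.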

[7] = molecular target: Parathyroid hormone/parathyroid hormone-related peptide receptor (Homo sapiens) (UniProt Q03431); experiment: qHTS for PTHR1 Agonists: Optimization Screen against the NCGC LOPAC library (AID 1347079);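 note: GloSensor cAMP luminescence in HEK-293 GP2 cells expressing human PTHR1 with IBMX; 0% is about no effect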
In short: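 HEK-293 GP2 cells, PTHR1 + GloSensor cAMP; 3000 cells/well, o/n. Luciferin + IBMX 0.5mM each (stock), 1 hr 37C. Cpd titration, 1 hr 37C. Lum after 15 min RT. Ctrl M-PTH(1-15) top 10uM.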

[8] = molecular target: T1, Tyrosine-protein phosphatase non-receptor type substrate 1 (Homo sapiens) + Leukocyte surface antigen CD47 (Homo sapiens); experiment: CD47-SIRPalpha protein protein interaction - HTRF assay qHTS validation (AID 1347058; active = well fitted curve in the direction sought with a large enough effect in the signal ratio, not every such curve was filed as active; the % refers to the signal ratio; note: series mostly up to about 38 µM; 0% is about no effect)
In short: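 Soluble extracellular domains (6His-CD47, Avi-tag-biotinylated SIRPalpha) in PBS pH 7.4 with 0.05% IGEPAL CA-630. Compounds were preincubated 30 min at RT with CD47 and anti-His-Eu, then SIRPalpha and SAV-XL665 were added. TR-FRET 665/615 ratio.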

T1 sequence (P78324 whole entry, looked up, the tested form may be a part): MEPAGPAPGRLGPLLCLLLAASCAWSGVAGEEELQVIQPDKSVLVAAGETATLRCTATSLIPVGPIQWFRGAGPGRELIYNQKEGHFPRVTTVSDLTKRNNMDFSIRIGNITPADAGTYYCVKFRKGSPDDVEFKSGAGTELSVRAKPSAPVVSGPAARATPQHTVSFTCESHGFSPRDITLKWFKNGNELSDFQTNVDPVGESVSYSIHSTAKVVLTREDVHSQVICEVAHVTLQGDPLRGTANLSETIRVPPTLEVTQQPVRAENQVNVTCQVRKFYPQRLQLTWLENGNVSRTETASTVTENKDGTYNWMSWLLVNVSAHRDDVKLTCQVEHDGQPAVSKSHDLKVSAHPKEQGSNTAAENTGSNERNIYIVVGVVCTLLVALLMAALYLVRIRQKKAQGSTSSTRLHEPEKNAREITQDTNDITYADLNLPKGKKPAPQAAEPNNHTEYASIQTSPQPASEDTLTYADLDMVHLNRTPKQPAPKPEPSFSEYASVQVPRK
T1 sequence (Q08722 whole entry, looked up, the tested form may be a part): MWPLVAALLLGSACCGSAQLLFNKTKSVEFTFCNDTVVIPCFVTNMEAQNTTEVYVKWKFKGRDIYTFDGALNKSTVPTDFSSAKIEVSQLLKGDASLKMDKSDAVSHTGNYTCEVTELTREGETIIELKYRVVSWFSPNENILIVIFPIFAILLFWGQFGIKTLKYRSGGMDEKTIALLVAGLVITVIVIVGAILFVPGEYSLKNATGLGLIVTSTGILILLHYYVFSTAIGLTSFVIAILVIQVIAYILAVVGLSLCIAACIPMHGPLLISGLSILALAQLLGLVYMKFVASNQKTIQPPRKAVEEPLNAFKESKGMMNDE
Sequence of Parathyroid hormone/parathyroid hormone-related peptide receptor (Homo sapiens) (Q03431 whole entry, looked up): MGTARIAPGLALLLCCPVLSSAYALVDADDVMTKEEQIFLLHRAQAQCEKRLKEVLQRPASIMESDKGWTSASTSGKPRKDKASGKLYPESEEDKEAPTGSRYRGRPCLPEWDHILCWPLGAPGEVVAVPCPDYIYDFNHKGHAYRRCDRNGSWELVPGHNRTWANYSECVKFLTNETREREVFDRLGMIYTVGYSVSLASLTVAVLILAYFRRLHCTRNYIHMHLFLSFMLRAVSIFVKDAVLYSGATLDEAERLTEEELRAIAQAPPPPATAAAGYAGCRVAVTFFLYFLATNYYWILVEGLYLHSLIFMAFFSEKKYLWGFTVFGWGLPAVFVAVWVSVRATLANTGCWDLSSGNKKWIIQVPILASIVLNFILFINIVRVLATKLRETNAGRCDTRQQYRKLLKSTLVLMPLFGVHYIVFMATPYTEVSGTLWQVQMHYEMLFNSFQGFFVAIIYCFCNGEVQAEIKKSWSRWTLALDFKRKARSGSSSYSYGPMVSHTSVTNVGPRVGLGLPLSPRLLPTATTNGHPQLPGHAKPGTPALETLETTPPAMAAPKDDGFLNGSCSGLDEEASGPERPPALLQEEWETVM

O=C(O)c1cccc(-c2noc(-c3ccccc3F)n2)c1
inactive: Potency [1] | Potency [2] | Potency [3] | Potency [4]

CCN(CC)CCOc1ccc(Nc2ncc3cc(-c4c(Cl)cccc4Cl)c(=O)n(C)c3n2)cc1
inactive: outcome [5] | Potency [6]
active: Potency [1] 166 nM | Potency [3] 187 nM | Potency [4] 418 nM

CCCCCCCCOc1ccccc1C(=O)Nc1ccc(C(=O)OCC[N+](C)(CC)CC)cc1
inactive: Potency [1] | Potency [2]

CCCCN(CCCC)CCC(O)c1cc2c(Cl)cc(Cl)cc2c2cc(C(F)(F)F)ccc12 (stereo unspecified)
inactive: Potency [1] | Potency [2] | Potency [3]

COc1cc(C(C)=O)ccc1OCCCN1CCC(c2noc3cc(F)ccc23)CC1
inactive: Potency [1] | Potency [2] | Potency [3]

Clc1ccc(C(Cn2ccnc2)OCc2ccsc2Cl)c(Cl)c1 (stereo unspecified)
inactive: Potency [1] | Potency [2] | Potency [3]

CC(S)C(=O)NCC(=O)O (stereo unspecified)
inactive: Potency [1] | Potency [2] | Potency [3] | Potency [4]

CCCCCCCCCCCCCCCCCCCCCCO
inactive: Potency [1] | Potency [2] | Potency [3] | Potency [4]

O=C(NCC1CCCCN1)c1cc(OCC(F)(F)F)ccc1OCC(F)(F)F (stereo unspecified)
inactive: Potency [1] | Potency [2]

CCCCC(CC)COC(=O)C(C#N)=C(c1ccccc1)c1ccccc1 (stereo unspecified)
inactive: Potency [2] | Potency [3] | Potency [4]
inactive and 23.5 µM (active): Potency [1]

CC1=C(C(=O)O)N2C(=O)[C@@H](NC(=O)[C@H](N)C3=CCC=CC3)[C@H]2SC1
inactive: Potency [1] | Potency [2] | Potency [3] | Potency [4]

CCN(CC)CCOc1ccc(Cc2ccccc2)cc1
inactive: Potency [1] | Potency [2] | Potency [3]

Cc1nc2n(c(=O)c1CCN1CCC(c3noc4cc(F)ccc34)CC1)CCCC2
inactive: Potency [1] | Potency [2] | Potency [3] | Potency [4]

CS(=O)(=O)OCCCCOS(C)(=O)=O
inactive: Potency [1] | Potency [2] | Potency [3] | Potency [4]

Cc1cc(=O)oc2cc(O)ccc12
inactive: Potency [1] | Potency [2] | Potency [3] | Potency [4]

Cc1cccc(C#Cc2ccccc2)n1
inactive: Potency [1] | outcome [5] | Potency [6] | outcome [7] | Potency [3] | Potency [4]

Clc1ccc2c(N3CCN(CCCN4CCN(c5ccnc6cc(Cl)ccc56)CC4)CC3)ccnc2c1
inactive: Potency [1] | outcome [5] | outcome [8] | Potency [6] | Potency [3] | Potency [4]

Cc1nc(Nc2ncc(C(=O)Nc3c(C)cccc3Cl)s2)cc(N2CCN(CCO)CC2)n1
inactive: Potency [1] | Potency [2]
active: Potency [3] 23.5 µM and 8.41 µM | Potency [4] 18.7 µM and 15 µM

O=C(O)c1cc(=O)c2c(OCC(O)COc3cccc4oc(C(=O)O)cc(=O)c34)cccc2o1
inactive: Potency [1] | Potency [2] | Potency [3] | Potency [4]

CC(C)C[C@H](NC(=O)[C@H](Cc1ccccc1)NC(=O)c1cnccn1)B(O)O
active: Potency [1] 33.2 nM | Potency [2] 83.6 nM | Potency [3] 29.6 nM | Potency [4] 26.6 nM

Cc1cc(C2CCCCC2)n(O)c(=O)c1
inactive and 6.62 µM (active): Potency [1]
active: Potency [2] 7450 nM | Potency [3] 10600 nM

CN1C(C(=O)Nc2ccccn2)=C(O)c2sccc2S1(=O)=O
inactive: Potency [1] | Potency [2] | Potency [3] | Potency [4]

CCOc1cc(CC(=O)N[C@@H](CC(C)C)c2ccccc2N2CCCCC2)ccc1C(=O)O
inactive: Potency [1] | Potency [2] | Potency [3] | Potency [4]

CCC(C)(Oc1ccc(C2(c3ccc(OC(C)(CC)C(=O)O)cc3)CCCCC2)cc1)C(=O)O (stereo unspecified)
inactive: Potency [1] | Potency [2] | Potency [3] | Potency [4]

CCOC(=O)C1=C(O)C(=O)N(Cc2ccccc2)C1
inactive: Potency [1] | outcome [5] | outcome [8] | Potency [6] | Potency [3] | Potency [4]

CCOC(=O)C1=C[C@@H](OC(CC)CC)[C@H](NC(C)=O)[C@@H](N)C1
inactive: Potency [1] | Potency [2] | Potency [3] | Potency [4]

N[C@@H](Cc1cc(I)c(Oc2cc(I)c(O)c(I)c2)c(I)c1)C(=O)O
inactive: Potency [1] | Potency [2] | Potency [3] | Potency [4]

CC(=O)NC[C@H]1CN(c2ccc(N3CCOCC3)c(F)c2)C(=O)O1
inactive: Potency [1] | Potency [2] | Potency [3] | Potency [4]

CC[C@]1(O)C[C@H]2CN(CCc3c([nH]c4ccccc34)[C@@](C(=O)OC)(c3cc4c(cc3OC)N(C=O)[C@H]3[C@@](O)(C(=O)OC)[C@H](OC(C)=O)[C@]5(CC)C=CCN6CC[C@]43[C@@H]65)C2)C1
1.18 µM (active) and inactive: Potency [1]
active: Potency [2] 33 nM and 83.6 nM | Potency [3] 59 nM and 26.6 nM | Potency [4] 1 nM and 84.1 nM

Cc1ncc([N+](=O)[O-])n1CC(C)O (stereo unspecified)
inactive: Potency [1] | Potency [2] | Potency [3] | Potency [4]

CC(C)c1nc(CN(C)C(=O)N[C@H](C(=O)N[C@@H](Cc2ccccc2)C[C@H](O)[C@H](Cc2ccccc2)NC(=O)OCc2cncs2)C(C)C)cs1
inactive: Potency [1] | Potency [2] | Potency [3]

Cc1ccc(C(=O)c2cc(O)c(O)c([N+](=O)[O-])c2)cc1
inactive: Potency [1] | Potency [2] | Potency [3]

c1ccc2[nH]c(-c3cscn3)nc2c1
inactive: Potency [1] | Potency [3] | Potency [4]

CC(C)Oc1ccc2c(=O)c(-c3ccccc3)coc2c1
inactive: Potency [1] | Potency [2] | Potency [3] | Potency [4]

CN(C)C(=O)COC(=O)Cc1ccc(OC(=O)c2ccc(N=C(N)N)cc2)cc1
inactive: Potency [1] | Potency [3] | Potency [4]

O=C1CCc2ccc(OCCCCN3CCN(c4cccc(Cl)c4Cl)CC3)cc2N1
active: Potency [4] 18800 nM
inactive: Potency [2] | Potency [3]

CCN(CCO)CCCC(C)Nc1ccnc2cc(Cl)ccc12 (stereo unspecified)
inactive: Potency [1] | Potency [3] | activity change, negative = cytotoxic [4] 13.4% [at 4.84 µM]

COC1=C(OC)C(=O)C(CCCCCCCCCCO)=C(C)C1=O
inactive: Potency [1] | Potency [2] | Potency [4]

Clc1ccc(C(Cn2ccnc2)OCc2ccc(Sc3ccccc3)cc2)c(Cl)c1 (stereo unspecified)
inactive: Potency [1] | Potency [3] | Potency [4]

— PubChem BioAssay (NCATS)
